From PubChem BioAssay (Tox21)
Results filed as inconclusive are left out. Where a call stands in place of a potency, no number is given. A structure can be active in one record and inactive in another. Active and inactive are the calls of the source. Unless noted, the call rests on the fitted dose curve; in most records, active means well fitted curve in the direction sought with a large enough effect in the repeat runs; inconclusive means weak or mixed curves; inactive means no such curve, though single readings can be large; an effect the other way counts as inactive or inconclusive.

What was measured:
[1] = qHTS RealTime-Glo MT Cell Viability Assay in HEK293 cells - 0 hour (AID 1224880); further: top concentration of the series differs between compounds; nearly all actives have a fitted effect of over 45% in size
Outline: (§1)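 Viable HEK293 cells reduce a cell-permeant prosubstrate; the product diffuses out and is consumed by NanoLuc in the medium to give light. Compounds went in after a 5 h incubation and plates were read over the treatment course.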

[2] = A CellTox Green Cytotoxicity Assay to monitor cytotoxicity in HEK293 cells - 32 hour (AID 1224881); further: nearly all actives have a fitted effect of over 40% in size
Outline: (§2)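 Fluorescence intensity, read at 0, 8, 16, 24, 32 and 40 h of compound treatment, reflected dye binding to DNA of dead HEK293 cells; compounds (23 nL, DMSO) were added 5 h after plating cells with reagent.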

[3] = A CellTox Green Cytotoxicity Assay to monitor cytotoxicity in HepG2 cells - 0 hour (AID 1224882); further: nearly all actives have a fitted effect of over 35% in size
Outline: (§3)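 Using 1536-well format, dye-containing HepG2 suspension was seeded, allowed 5 h at 37 C/5% CO2, dosed by pintool with compounds, positive and negative controls, and imaged for fluorescence across 40 h.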

[4] = A CellTox Green Cytotoxicity Assay to monitor cytotoxicity in HepG2 cells - 32 hour (AID 1224883); further: nearly all actives have a fitted effect of over 50% in size
Outline: as §3

[5] = A CellTox Green Cytotoxicity Assay to monitor cytotoxicity in HEK293 cells - 8 hour (AID 1224884); further: nearly all actives have a fitted effect of over 35% in size
Outline: as §2

[6] = qHTS RealTime-Glo MT Cell Viability Assay in HepG2 cells - 16 hour (AID 1224885); further: nearly all actives have a fitted effect of over 50% in size
Outline: (§4)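 Tox21 10K library screened in qHTS format on HepG2 cells carrying RealTime-Glo reagents. Compounds were added after a 5 h preincubation, and the luminescent signal from continuous culture was measured repeatedly during 40 h treatment.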

[7] = qHTS RealTime-Glo MT Cell Viability Assay in HEK293 cells - 24 hour (AID 1224886); further: top concentration of the series differs between compounds; nearly all actives have a fitted effect of over 50% in size
Outline: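 Luminescence generated by NanoLuc from substrate produced by living HEK293 cells served as the viability signal. Each value reflects the reading at its stated time point during continuous 40 h compound exposure at 37 C.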

[8] = qHTS RealTime-Glo MT Cell Viability Assay in HEK293 cells - 8 hour (AID 1224887); further: top concentration of the series differs between compounds; nearly all actives have a fitted effect of over 50% in size
Outline: as §1

[9] = qHTS RealTime-Glo MT Cell Viability Assay in HepG2 cells - 0 hour (AID 1224889); further: nearly all actives have a fitted effect of over 50% in size
Outline: as §4

[10] = A CellTox Green Cytotoxicity Assay to monitor cytotoxicity in HepG2 cells - 8 hour (AID 1224890); further: nearly all actives have a fitted effect of over 45% in size
Outline: as §3

[11] = qHTS assay to identify small molecule antagonists of the estrogen receptor alpha (ER-alpha) signaling pathway using the BG1 cell line in the presence of 0.1 nM 17-beta-estradiol - cell viability counter screen (AID 1259241); further: nearly all actives have a fitted effect of over 40% in size
Outline: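 Measures cytotoxicity alongside the ER-alpha antagonist readout: VM7Luc4E2 cells, charcoal-stripped serum, 0.1 nM 17beta-estradiol final, 22 hr compound incubation at 37C, CellTiter-Fluor fluorescence.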

[12] = qHTS assay to identify small molecule antagonists of the androgen receptor (AR) signaling pathway using the MDA cell line in the presence of 0.5 nM R1881 - cell viability counter screen (AID 1259242); further: nearly all actives have a fitted effect of over 45% in size
Outline: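 Viability of MDA-kb2 cells was multiplexed with the luciferase AR readout; after 16 hr with compounds and R1881 at 0.5 nM final, CellTiter-Fluor fluorescence was recorded.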

[13] = biological target: Estrogen receptor (Homo sapiens) (UniProt P03372); experiment: qHTS assay to identify small molecule antagonists of the estrogen receptor alpha (ER-alpha) signaling pathway using the BG1 cell line in the presence of 0.1 nM 17-beta-estradiol (AID 1259244); further: nearly all actives have a fitted effect of over 50% in size; further: potency means the concentration at half of the fitted maximal effect
Outline: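 Estradiol at 0.1 nM (final) stimulates the endogenous ER-alpha of VM7Luc4E2 cells carrying an ERE-driven luciferase; compounds are co-incubated 22 h at 37C and luciferase output quantified by luminescence.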

[14] = qHTS assay to identify small molecule phospholipidosis (PLD) inducers (AID 1259344; active means well fitted curve in the direction sought with a large enough effect; an effect the other way counts as inactive or inconclusive)
Outline: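 HepG2 cells on collagen I, attached 4 h at 37 C, were co-treated with compound and LipidTOX Red dye for 24 h at 37 C, then fixed with paraformaldehyde plus Hoechst 33342 and imaged by high-content microscopy for phospholipid accumulation.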

[15] = qHTS assay to identify small molecule HDAC inhibitors (AID 1259364);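 further: wild-type HCT-116 cells with endogenous class I/II HDAC activity; top concentration of the series differs between compounds; nearly all actives have a fitted effect of over 45% in size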
Outline: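 Read-out: luminescence of HDAC-Glo I/II reagent, 30 min RT, reflecting class I/II deacetylase activity in whole HCT-116 cells pre-exposed 2 h to DMSO-dissolved compounds.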

[16] = qHTS assay to identify small molecule HDAC inhibitors - cell viability counter screen (AID 1259365)
Outline: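 Following a 2hr exposure of overnight-plated wild-type HCT-116 cells to DMSO-delivered compounds, CellTiter-Glo was added and luminescence recorded after 30min at room temperature.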

[17] = qHTS assay to identify small molecule agonists of the sonic hedgehog signaling (Shh) pathway - cell viability counter screen (AID 1259366); further: nearly all actives have a fitted effect of over 50% in size
Outline: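 After a 4hr attachment at 37C, NIH/3T3 cells bearing an integrated Gli1-driven luciferase reporter were dosed with compounds. Treatment lasted 24hr, with the final hour including CellTiter-Fluor for a fluorescence viability measurement.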

[18] = A CellTox Green Cytotoxicity Assay to monitor cytotoxicity in HEK293 cells - 16 hour (AID 1224888); further: nearly all actives have a fitted effect of over 35% in size
Outline: as §2

[19] = qHTS assay to identify small molecule antagonists of the sonic hedgehog signaling (Shh) pathway - cell viability counter screen (AID 1259367); further: nearly all actives have a fitted effect of over 55% in size; further: potency means the concentration at half of the fitted maximal effect
Outline: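 NIH/3T3-derived Gli1-Luc reporter cells (2,000 per well) rested 4 hr at 37 C, then received DMSO compounds plus conditioned medium. After 23 hr of treatment, CellTiter-Fluor was added for 1 hr at 37C and fluorescence read.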

[20] = biological target: Androgen receptor (Homo sapiens) (UniProt P10275); experiment: qHTS assay to identify small molecule antagonists of the androgen receptor (AR) signaling pathway using the MDA cell line in the presence of 0.5 nM R1881 (AID 1259243); further: nearly all actives have a fitted effect of over 50% in size; further: potency means the concentration at half of the fitted maximal effect
Outline: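 Reporter cells cultured without CO2 receive test chemicals, then 0.5 nM R1881 final; after 16 hr at 37C, ONE-Glo is added and light output recorded.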

Sequence of Estrogen receptor (Homo sapiens) (P03372 whole entry, looked up): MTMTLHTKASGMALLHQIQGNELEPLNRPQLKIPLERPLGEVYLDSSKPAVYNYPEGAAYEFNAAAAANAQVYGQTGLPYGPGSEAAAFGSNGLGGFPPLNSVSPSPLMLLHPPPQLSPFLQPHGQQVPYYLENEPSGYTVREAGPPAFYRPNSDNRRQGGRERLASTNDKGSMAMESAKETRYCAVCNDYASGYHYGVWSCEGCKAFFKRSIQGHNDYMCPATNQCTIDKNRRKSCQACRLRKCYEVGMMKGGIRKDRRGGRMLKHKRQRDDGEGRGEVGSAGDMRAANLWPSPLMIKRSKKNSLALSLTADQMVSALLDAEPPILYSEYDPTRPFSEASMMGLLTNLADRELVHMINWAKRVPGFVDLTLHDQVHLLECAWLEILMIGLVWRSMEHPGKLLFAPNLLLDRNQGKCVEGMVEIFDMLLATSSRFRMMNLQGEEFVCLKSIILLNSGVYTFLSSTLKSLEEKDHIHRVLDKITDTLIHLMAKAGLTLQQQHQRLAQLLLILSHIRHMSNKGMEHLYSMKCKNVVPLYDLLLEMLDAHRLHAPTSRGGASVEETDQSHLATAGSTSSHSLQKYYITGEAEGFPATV
Sequence of Androgen receptor (Homo sapiens) (P10275 whole entry, looked up): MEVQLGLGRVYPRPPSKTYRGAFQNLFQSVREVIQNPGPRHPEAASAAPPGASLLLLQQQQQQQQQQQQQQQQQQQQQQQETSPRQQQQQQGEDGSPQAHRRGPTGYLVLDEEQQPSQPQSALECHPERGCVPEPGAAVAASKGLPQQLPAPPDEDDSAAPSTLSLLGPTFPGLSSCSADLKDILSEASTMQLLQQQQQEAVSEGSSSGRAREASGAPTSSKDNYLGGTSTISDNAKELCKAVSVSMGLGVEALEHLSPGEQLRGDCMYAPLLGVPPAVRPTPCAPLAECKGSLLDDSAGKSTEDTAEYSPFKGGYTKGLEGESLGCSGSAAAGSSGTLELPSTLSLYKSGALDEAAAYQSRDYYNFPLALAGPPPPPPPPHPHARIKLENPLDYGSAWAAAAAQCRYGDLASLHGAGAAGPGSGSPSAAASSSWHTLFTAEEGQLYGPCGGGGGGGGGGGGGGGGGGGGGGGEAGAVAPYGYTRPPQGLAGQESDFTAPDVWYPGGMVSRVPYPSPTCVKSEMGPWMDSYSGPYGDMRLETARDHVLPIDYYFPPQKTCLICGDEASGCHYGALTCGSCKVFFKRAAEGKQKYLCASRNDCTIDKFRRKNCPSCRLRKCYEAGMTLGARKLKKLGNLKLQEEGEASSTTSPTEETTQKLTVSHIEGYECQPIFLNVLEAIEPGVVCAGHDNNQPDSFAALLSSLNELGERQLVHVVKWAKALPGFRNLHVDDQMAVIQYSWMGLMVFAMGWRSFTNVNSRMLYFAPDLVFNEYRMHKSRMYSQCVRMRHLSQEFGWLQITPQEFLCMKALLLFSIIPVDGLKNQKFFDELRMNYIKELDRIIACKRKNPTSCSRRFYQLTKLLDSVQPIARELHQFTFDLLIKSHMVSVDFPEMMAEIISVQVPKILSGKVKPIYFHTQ

SMILES | outcome [1] | Potency [2] | outcome [3] | Potency [4] | Potency [5] | Potency [6] | Potency [7] | Potency [8] | outcome [9] | Potency [10] | outcome [11] | Potency [12] | Potency [13] | Potency [14] | Potency [15] | outcome [16] | Potency [17] | Potency [18] | Potency [19] | Potency [20]
Cn1c(CCCC(=O)O)nc2cc(N(CCCl)CCCl)ccc21 | inactive | inactive | inactive | inactive | inactive | inactive | inactive | inactive | inactive | inactive | inactive | inactive | inactive | inactive | inactive | inactive | inactive |  |  | 
CCN(CC)CCOC(=O)C(O)(c1ccccc1)c1ccccc1 | inactive | inactive | inactive | inactive | inactive | inactive | inactive | inactive | inactive | inactive | inactive | inactive | inactive | inactive | inactive | inactive | inactive | inactive |  | 
ClCCN1CCCC1 | inactive | inactive | inactive | inactive | inactive | inactive | inactive | inactive | inactive | inactive | inactive | inactive | inactive |  | inactive | inactive | inactive |  | inactive | 
CC1N=C(N)OC1c1ccccc1 (stereo not drawn) | inactive | inactive | inactive | inactive | inactive | inactive | inactive | inactive | inactive | inactive | inactive | inactive | inactive | inactive | inactive | inactive | inactive | inactive | inactive | 
N[C@@H](Cc1ccc(Oc2cc(I)c(O)c(I)c2)c(I)c1)C(=O)O | inactive | inactive | inactive | inactive | inactive | inactive | inactive |  | inactive | inactive | inactive | inactive | inactive | inactive | inactive | inactive | inactive | inactive | inactive | 
O=C(Cl)c1ccccc1 | inactive | inactive | inactive | inactive | inactive | inactive |  | inactive | inactive | inactive | inactive | inactive | inactive |  | inactive | inactive | inactive | inactive | inactive | 
BrCC1CO1 (stereo not drawn) | inactive | inactive | inactive | inactive | inactive | inactive | inactive |  | inactive | inactive | inactive | inactive | inactive |  | inactive | inactive | inactive | inactive | inactive | 
CCOC1Oc2ccc(OS(C)(=O)=O)cc2C1(C)C (stereo not drawn) | inactive | inactive | inactive | inactive | inactive | inactive |  | inactive | inactive | inactive | inactive | inactive | 54 µM (active) |  | inactive | inactive | inactive |  | inactive | 60.6 µM (active)
C=CC1(C)OC(=O)N(c2cc(Cl)cc(Cl)c2)C1=O (stereo not drawn) | inactive | inactive | inactive | inactive | inactive | inactive | inactive |  | inactive | inactive | inactive | inactive |  |  | inactive | inactive | inactive | inactive | 54.2 µM (active) and inactive | 
O=C(Cl)/C=C/C(=O)Cl | inactive | inactive | inactive | inactive | inactive | inactive |  | inactive | inactive | inactive | inactive | inactive | inactive |  | inactive | inactive |  | inactive |  | inactive
COc1cccc(C=O)c1 | inactive | inactive | inactive | inactive | inactive | inactive |  | inactive | inactive | inactive | inactive | inactive |  |  | inactive | inactive | inactive | inactive |  | 
C=CC=O | inactive | inactive | inactive | inactive | inactive | inactive |  | inactive | inactive | inactive | inactive | inactive |  |  | inactive | inactive | inactive | inactive | inactive | 
C#CC(C)(C)O | inactive | inactive | inactive | inactive | inactive | inactive |  | inactive | inactive | inactive | inactive | inactive |  |  | inactive | inactive | inactive | inactive | inactive | 
CS(=O)(=O)Cl | inactive | inactive | inactive | inactive | inactive | inactive | inactive |  | inactive | inactive | inactive | inactive | inactive |  | inactive | inactive | inactive | inactive |  | 
CCCC(C)C1(CC)C(=O)N=C(S)NC1=O (stereo not drawn) | inactive | inactive | inactive | inactive | inactive | inactive |  | inactive | inactive | inactive | inactive | inactive |  | inactive | inactive | inactive | inactive | inactive | inactive | 
CC(C)(C)c1cc(O)ccc1O | inactive | inactive | inactive | inactive | inactive | inactive |  |  | inactive | inactive | inactive | inactive |  | inactive | inactive | inactive | inactive | inactive | inactive | 
